# According to the supplement of paper PMC6555819:
# Key:
# Experiment in all cases: PBM binding z-score (relative to random genomic background probes); higher = stronger binding; sequences stand for … in GC…GCGATTGACAGCGTAGAATGAAGG
# [1] = test system: FXR:RXRa (NR concentration 270 nM, RXRa partner concentration 90 nM)
# In short: (§1)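 Random background probes are the reference for binding z-scores. These scores derive from regression-normalized fluorescence on custom Agilent 4×180K protein-binding microarrays incubated 1 h with ligand-free nuclear receptor dimers. Binding was detected with antibodies against each partner (one per run).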
# [2] = test system: LXRa:RXRa (NR concentration 270 nM, RXRa partner concentration 90 nM)
# In short: as §1
# [3] = test system: LXRa homodimer (NR concentration 270 nM)
# In short: as §1
# [4] = test system: LXRb:RXRa (NR concentration 270 nM, RXRa partner concentration 90 nM)
# In short: as §1
# [5] = test system: LXRb homodimer (NR concentration 270 nM)
# In short: as §1
# [6] = test system: PPARa:RXRa (NR concentration 270 nM, RXRa partner concentration 90 nM)
# In short: as §1
# [7] = test system: PPARg:RXRa (NR concentration 180 nM, RXRa partner concentration 90 nM)
# In short: as §1
# [8] = test system: PPARg:RXRa 270nM:90nM, anti-RXR (NR concentration 270 nM, RXRa partner concentration 90 nM)
# In short: as §1
# [9] = test system: PPARg:RXRa 30nM:10nM, anti-RXR (NR concentration 30 nM, RXRa partner concentration 10 nM)
# In short: as §1
# [10] = test system: PPARg:RXRa 90nM:30nM, anti-RXR (NR concentration 90 nM, RXRa partner concentration 30 nM)
# In short: as §1
# [11] = test system: PPARg:RXRa DBDmut IVT, anti-RXR (DBD mutation: RXRa K156A/R161A, NR concentration 270 nM, RXRa partner concentration 90 nM)
# In short: as §1
# [12] = test system: PPARg:RXRa IVT, anti-PPARg (NR concentration 270 nM, RXRa partner concentration 90 nM)
# In short: as §1
# [13] = test system: PPARg DBDmut:RXRa IVT, anti-PPARg (DBD mutation: PPARg1 K132A/R137A, NR concentration 270 nM, RXRa partner concentration 90 nM)
# In short: as §1
# [14] = test system: PPARg DBDmut IVT, anti-PPARg (DBD mutation: PPARg1 K132A/R137A, NR concentration 270 nM)
# In short: as §1
# [15] = test system: PPARg homodimer (NR concentration 180 nM)
# In short: as §1
# [16] = test system: PXR:RXRa (NR concentration 270 nM, RXRa partner concentration 90 nM)
# In short: as §1
# [17] = test system: PXR homodimer (NR concentration 270 nM)
# In short: as §1
# [18] = test system: RARa:RXR (NR concentration 270 nM, RXRa partner concentration 90 nM)
# In short: as §1
# [19] = test system: RARa homodimer (NR concentration 270 nM)
# In short: as §1
# [20] = test system: RARb:RXRa (NR concentration 270 nM, RXRa partner concentration 90 nM)
# In short: as §1
Sequence,PBM binding z-score [1],PBM binding z-score [2],PBM binding z-score [3],PBM binding z-score [4],PBM binding z-score [5],PBM binding z-score [6],PBM binding z-score [7],PBM binding z-score [8],PBM binding z-score [9],PBM binding z-score [10],PBM binding z-score [11],PBM binding z-score [12],PBM binding z-score [13],PBM binding z-score [14],PBM binding z-score [15],PBM binding z-score [16],PBM binding z-score [17],PBM binding z-score [18],PBM binding z-score [19],PBM binding z-score [20]
TCTCGGAGGACACGAAAGGTCGGAGCTCGACATC,1.02,1.14,-0.0519,0.48,-0.636,1.51,0.269,1.36,1.93,1.73,1.24,0.486,-0.405,-0.523,0.582,1.38,-0.652,1.61,-0.809,2.56
CCGACTGGGGCAAAGGATACCATACTCAGTACGA,-0.424,-0.501,-0.0956,-0.347,-1.05,1.32,4.4,5.19,3.28,5.31,3.85,3.35,-0.00815,-0.219,0.339,-0.407,-0.363,-0.246,-0.215,0.425
TCATATAGGTAAACAGGTGTAAGTCCGTAAGTTA,0.827,0.785,-0.0064,0.69,-0.189,1.41,1.35,2.56,3.79,3.09,3.98,2.97,1.63,0.913,1.12,0.63,0.672,0.946,1.32,0.512
CCTCCAAGGTCAGAGAGGTCAGTGAATGCCGAGT,5.62,5.09,2.77,4.43,0.381,4.71,3.2,4.06,1,2.54,2.56,2.91,-0.128,-1.11,3.5,5.94,10.8,4.82,0.862,5.18
ACTAGCAGGCCAAGGGCCACTCAAGATTAGTCCG,-0.56,-0.559,-0.856,-1,-1.27,0.699,2.13,3.13,1.28,2.51,0.244,0.822,-0.352,-1.82,-0.633,-0.879,-0.75,-0.678,-0.685,0.884
ATATGTAGGTTACATCCGGGTCATTCATGCTATG,2.21,4.15,1.59,3.05,0.928,4.55,6.16,5.07,2.55,4.45,7.49,7.53,5.06,3.54,3.61,3.79,1.66,3.83,1.2,2.23
TTACCAACGTGAAAGGTCGTTGATGCACGCCTTG,1.28,1.48,0.436,1.66,-0.169,2.84,2.46,4.26,2.49,4.17,0.0227,1.04,0.702,-0.158,1.27,2.14,0.445,2.24,0.296,1.66
TCATATAGGTAAAAGGTGATAGTCGGTGTGGTAA,1.41,1.28,0.217,1.35,0.351,4.6,8.06,7.95,8.2,8.56,5.2,4.18,1.26,1.38,1.66,0.875,0.988,1.84,1.85,1.17
CCTAGTTGTTCAAGGTCACACACGCTATAGGTAC,4.9,4.93,4.85,4.17,1.95,4.26,2.64,3.12,1.55,2.55,1.86,2.8,2.46,1.22,4.99,4.73,3.83,5,4.94,4.12
CCACACAGGTGAGAAGGTAACTCAGCCTCGATTA,0.187,0.0665,0.368,0.214,-0.197,0.855,0.76,0.577,-0.223,0.451,1.42,0.872,-0.137,-0.56,1.35,0.0866,0.0622,0.524,0.47,0.709
AGAACGAGGGCGCGCTGAGTTGATAGCAGAGTAG,-0.365,-0.482,-0.786,-0.508,-1.21,0.138,0.362,-0.296,-0.293,-0.308,1.09,0.807,-0.354,-0.835,-0.746,0.224,-0.402,-0.0213,-1.26,0.529
ACAGACAGGTGATGAAAGTAACTCAGGCTATCAT,-0.313,-0.244,-0.212,-0.34,-0.446,-0.12,0.596,-0.0784,-0.0592,-0.305,-0.123,0.107,0.648,-0.00926,-0.948,-0.313,0.153,-0.63,-0.762,0.0648
TCTTGTATATCAACAGGAGGTTAAGAAAGATCGA,0.413,1.42,0.536,1.16,0.307,1.29,0.477,1.5,3.07,2.27,1.71,0.652,1.56,1.04,0.679,1.2,0.265,1.32,0.86,0.806
GCTAATAGTTGAAAGGGCAACCGAATGATTCTCG,0.971,1.16,-0.065,1.09,-0.087,2.85,3.03,4.2,2.1,3.9,0.302,1.27,-0.057,-0.27,0.836,0.859,-0.00303,1.61,0.745,2.21
AGAATGAGGTTAAGATCAAGGAAACAGAATACAT,1.93,1.78,0.0429,1.71,-0.221,3.67,2.49,2.3,0.939,1.76,2.65,2.43,1.67,0.683,0.598,1.13,0.0373,1.75,0.928,1.88
CCTAGTTGGTCAGGCGGTCACACACCGGATATGA,0.554,0.309,0.525,0.155,0.122,0.32,0.706,0.973,-0.186,0.129,0.37,0.945,-0.344,-0.024,0.926,0.0317,0.384,-0.0122,0.796,1.75
ATACCAAGGTGATCGAGAGGTCGTTGATACTAAC,1.97,1.51,0.71,1.37,0.0291,1.72,0.979,1,0.238,0.545,0.406,1.39,0.441,0.884,1.08,2.91,1.12,2.04,0.692,1.56
AGTCAAAGTTCAGGTCGAGGTAACGTAAAGCACG,4.82,4.08,1.87,2.47,0.819,3.6,4.74,4.74,2.07,3.97,-0.195,2.16,0.434,0.251,2.76,3.53,2.14,3.43,1.49,4.47
AGTCAAAGTTCATCTAGGGAACGTAAGATATGCT,6.67,5.95,4.72,3.68,1.64,4.69,6.38,6.34,3.44,5.6,0.178,2.78,1.05,1.04,1.73,4.88,4.28,3.41,1.1,4.92
TCGAGCAGGTTACCAATGGGGCATTCAGCTTTCT,0.00101,1.37,-0.694,0.999,-1,0.887,-0.242,0.245,0.211,0.322,0.467,0.239,-1.51,-1.13,-0.591,0.0251,-0.765,0.475,-1.05,1.07
CTACCAAGGTGAACAATGTCGTTGATTACTATTC,0.559,0.263,0.0434,0.937,0.00375,1.37,0.621,0.75,0.226,0.326,2.67,2.51,0.151,0.164,0.475,0.327,-0.0411,0.755,0.471,1.67
ATCGAAAGGGCGACGAGGTGAGTATACACCGTTT,0.314,0.222,-0.247,0.0783,-0.352,0.902,0.873,0.152,0.164,-0.136,-0.129,0.9,0.582,0.302,0.304,0.264,0.172,0.542,0.176,1.74
TAGCCTAGGTCATTGGGCCAGAATAGTACGCATC,4.53,3.53,0.524,2.31,0.302,4.07,3.79,3.88,1.11,2.46,2.63,3.68,-0.385,-0.0458,1.41,1.51,-0.537,2.26,0.079,3.53
ACTCGGAGGACTAAGGTCAGAGCTACGCCAGTGA,1.93,1.78,0.464,1.49,-0.00791,2.52,1.93,2.96,0.578,2.41,-0.123,0.778,-0.0206,-0.832,1.27,1.8,0.241,2.92,-0.326,2.88
CCTAGTTGGTCATGGTCACACACGCTATAGGTAC,-0.0474,0.0849,0.431,0.71,0.175,0.348,1.04,0.761,0.167,0.467,1.53,1.72,0.378,0.935,0.845,0.223,0.732,0.207,1.39,1.46
CATACAGGGTCAGCTAGGCCAGTGTAGGGACGGC,4.16,2.82,-0.158,1.81,0.182,4.09,2.96,2.97,0.501,2.32,1.02,2.44,0.598,0.349,1.32,1.78,-0.247,3.02,-0.155,3.98
